Results reported in the supplement of paper PMC6555819.

How the values were obtained:
Test in all cases: PBM binding z-score (relative to random genomic background probes); higher = stronger binding; sequences stand for … in GC…GCGATTGACAGCGTAGAATGAAGG
[1] = test system: RARb homodimer (NR concentration 270 nM)
In short: (§1)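 The probes on custom Agilent 4×180K protein-binding microarrays were double-stranded, with 34-nt variable regions bearing direct-repeat seeds, single-nucleotide variants, half-site ablations and random human genomic background sequences. Incubation lasted 1 h with ligand-free nuclear receptor dimers in PBS pH 7.4, 2% milk, 0.02% Triton X-100, 1 mM DTT, 0.2 mg/mL BSA and 0.4 mg/ml salmon testes DNA. Antibodies against each partner (one per run) detected bound dimers, and fluorescence scans were regression-normalized. Binding z-scores take the random background probes as reference.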

[2] = test system: RARg:RXRa (NR concentration 270 nM, RXRa partner concentration 90 nM)
In short: as §1

[3] = test system: RARg homodimer (NR concentration 270 nM)
In short: as §1

[4] = test system: RXRa DBDmut IVT, anti-RXR (DBD mutation: RXRa K156A/R161A, NR concentration 90 nM)
In short: as §1

[5] = test system: RXRa homodimer (NR concentration 180 nM)
In short: as §1

[6] = test system: THRa:RXRa (NR concentration 90 nM, RXRa partner concentration 90 nM)
In short: as §1

[7] = test system: THRa homodimer (NR concentration 90 nM)
In short: as §1

[8] = test system: VDR:RXRa (NR concentration 270 nM, RXRa partner concentration 90 nM)
In short: as §1

[9] = test system: VDR homodimer (NR concentration 270 nM)
In short: as §1

| Sequence | PBM binding z-score [1] | PBM binding z-score [2] | PBM binding z-score [3] | PBM binding z-score [4] | PBM binding z-score [5] | PBM binding z-score [6] | PBM binding z-score [7] | PBM binding z-score [8] | PBM binding z-score [9] |
| --- | --- | --- | --- | --- | --- | --- | --- | --- | --- |
| CCTGCTAAGTCAATGGTCAGCTAAAGCAGCTCGC | 0.12 | -0.277 | -0.302 | 0.497 | -0.263 | -0.402 | -0.724 | -0.304 | -0.804 |
| TCCTGTAGATCAACAGGAGGTTAAGAAAGATCGA | 0.374 | 0.894 | 0.158 | -0.0672 | 0.88 | 0.931 | -0.958 | 0.266 | -0.104 |
| GGAACGAGGGCAAAGTAGATAGCATCTGTCGACG | 0.856 | 1.46 | 1.74 | 2.46 | 1.05 | 0.805 | -0.36 | 0.414 | 0.946 |
| ATCTCTAGGTAAAGTTCAATGAAAGATCGATAGA | 2.76 | 2.7 | 2.91 | 1.75 | 2.27 | 1.57 | 0.271 | 2.5 | 2.82 |
| CCGACTGGGGCAAGGTTAACATAACGCACAGCCA | 1.47 | 1.3 | 1.3 | -0.45 | 1.38 | 1.37 | -0.033 | 0.295 | 0.172 |
| ATATGTAGGTTACGGGTCATTCAGGTTGGTTCGC | 3.24 | 3.35 | 2.58 | 1.69 | 4.31 | 3.15 | 1.49 | 4.76 | 3.37 |
| GCATATAGGTAATACAAGGTGAAAATCCGATTGT | 0.426 | 0.529 | 0.709 | 0.0693 | 0.677 | 3.98 | 0.487 | 0.212 | 0.0319 |
| CCTAGCAGGCCAAGGTCACTCAAGCATTTCGCTT | 3.82 | 3.82 | 3.92 | 1.05 | 3.51 | 3.66 | 2.88 | 2.88 | 2.2 |
| CCGACTGGGGCAGAATGGTTACCATACCATCCGG | -0.435 | 0.00778 | 0.0342 | -0.908 | -0.122 | -0.891 | -0.862 | -0.638 | -0.629 |
| CAAACTAGGTCACGGAAGGTCAAAGTCGAATGAC | 5.47 | 7.13 | 7.4 | 2.45 | 7.3 | 5.24 | 2.79 | 6.69 | 3.53 |
| GCGACTGGGGCAAATCAGGTTACCATAAGGTTGG | 1.4 | 0.714 | 0.619 | -0.00232 | 0.576 | 4.22 | 0.742 | 0.324 | -0.198 |
| TTACCAAGGTGAGCTGGGGTCGTTGATCCAACTC | 1.42 | 1.31 | 0.493 | -0.222 | 2.1 | 4.38 | 1.23 | 4.15 | 1.84 |
| ACAGACGGGTGATGAAGGTAACTCAGGCTATCAT | -0.00116 | -0.0351 | 0.218 | -0.512 | 0.0942 | 0.536 | 0.269 | 0.177 | -0.203 |
| GATACAGGGTAAGCTAGAGGCCAGAGTATGGAAA | 0.413 | 0.988 | 0.547 | -0.967 | 0.303 | 0.219 | -0.653 | -0.409 | -0.382 |
| AATACAGGGTCACTAGGCCAGGGTAGGTACGAAT | 3.44 | 4.88 | 4.64 | 2.33 | 5.25 | 3.41 | 1.34 | 4 | 2.71 |
| GAGACTGGGGCAAAGCAGGTTACCATAAGGTTGG | 1.54 | 0.842 | 0.776 | -0.396 | 0.474 | 3.14 | 0.644 | 0.398 | -0.202 |
| TGTCAAAGTTCATAGGTAACGTAAGTATCCACAC | 3.62 | 5.31 | 5.2 | 4.28 | 5.16 | 2.58 | -0.00989 | 4.67 | 4.46 |
| TAGCCTAGGTCATTCATGGGCCAGTATAGAAAGC | 2.52 | 4.74 | 4.57 | 1.84 | 3.2 | 2.71 | 0.289 | 2.16 | 0.945 |

| Sequence | PBM binding z-score [1] | PBM binding z-score [2] | PBM binding z-score [3] | PBM binding z-score [4] | PBM binding z-score [5] | PBM binding z-score [6] | PBM binding z-score [7] | PBM binding z-score [8] | PBM binding z-score [9] |
| --- | --- | --- | --- | --- | --- | --- | --- | --- | --- |
| TCATAAAGGTAAACAGGTGAAAGTCCGTAAGTTA | 1.37 | 1.34 | 0.882 | 1.53 | 1.74 | 1.22 | 0.368 | 1.64 | 0.647 |
| TCATATAGGTAATATAGGTGAAAGTCGGCATCTA | 0.281 | 0.454 | 0.522 | 1.2 | 0.79 | 0.364 | -0.347 | 0.836 | 0.0956 |
| ATCTCTAGGGAAAAGTTCAGTGAATCCCGAGGAT | 2.03 | 1.23 | 1.69 | 0.323 | 0.636 | 0.24 | -0.457 | 0.557 | 1.22 |
| CGGACTGGGGCAAGGTTACCATAACGCACAGCCA | 1.45 | 1.34 | 1.4 | -0.765 | 1.28 | 1.48 | 0.546 | 0.267 | 0.0512 |
| TCATATAGGTATAGGTGAAAGTCGAACGATATGA | 0.405 | 0.646 | 0.511 | 0.538 | 1.13 | 0.242 | -0.544 | 0.632 | -0.127 |
| CAAACTAGGTCACAGACGTCAAAGTCCGTGCGTA | 3.28 | 4.49 | 5.14 | 1.98 | 3.61 | 3.32 | 1.23 | 3.26 | 0.686 |
| GATACAGGGTCAAGGCAAGAGTACGCGTATTGAT | 3.45 | 5.5 | 5.14 | 2.63 | 6.28 | 3.72 | 1.16 | 4.62 | 2.31 |
| ATATGTAGGTTAAGGGTCATTCAAGTTGGTTCGC | 4.23 | 4.98 | 4.09 | 1.9 | 6.39 | 4.2 | 1.78 | 5.82 | 3.88 |
| CGAACGAGGGCATGAGGTGATAGCAAATGCCGAT | 1.11 | 1.88 | 1.83 | 1.56 | 1.32 | 2.26 | 0.557 | 0.93 | 0.945 |
| TGAATGGGGTTAAAGATCAGGGAACGTGGCGTCG | 1.49 | 3.19 | 1.53 | 1.95 | 6 | 2.88 | 1.23 | 3.29 | 1.58 |
| ATCTCTAGGTAAAATTTCAGTGAATCCCGAGGAT | -0.0962 | 0.558 | 0.537 | 0.113 | 0.367 | 0.328 | 0.331 | 0.166 | -0.51 |
| GGAACCAGGGCAAAGTTGATAGCATCTGTCGACG | 1.67 | 1.34 | 1.41 | 1.03 | 1.12 | 1.18 | 0.549 | 0.607 | 0.747 |
| CAAACTAGGTCAAGGTCAAAGACGGTTTGTGCCA | 5.1 | 5.82 | 6.9 | 3.16 | 5.06 | 4.34 | 3.55 | 4.74 | 4.1 |
| CGAACGAGGCCATGAGTTGATAGCAAATGCCGAT | 0.354 | 0.599 | 0.821 | 0.851 | 0.328 | 0.837 | -0.151 | 0.155 | 0.777 |
| CCGACTGGGGCATAAGGTTAGCATAAGCCAGCCC | 1.26 | 0.672 | 0.69 | -0.721 | 0.224 | 1.01 | 0.298 | -0.409 | -0.543 |
| ACAAGCAGGCCAAGGGTCACTCAAGATTAGTCCG | 3.85 | 4.28 | 4.23 | 0.479 | 4.21 | 2.67 | 0.327 | 2.94 | 0.958 |
| GCTTTTAGATCAAGGTTAAGAAAGACTAAGCTAA | 0.302 | 0.483 | 0.485 | 0.874 | 0.844 | 1.37 | 0.0946 | 0.374 | -0.0628 |
| CCTATTAGTTGACCACAAGGGCAACCGAAGCTCG | 1.95 | 1.15 | 1.01 | 0.553 | 0.829 | 1.23 | 0.878 | 0.807 | 1.01 |
